From the supplement of paper PMC6555819

tested on: PXR homodimer (NR concentration 270 nM); experiment: PBM binding z-score (relative to random genomic background probes); higher = stronger binding; sequences stand for … in GC…GCGATTGACAGCGTAGAATGAAGG
Summary of the method: (§1)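 Probes were double-stranded and carried 34-nt variable regions with direct-repeat seeds, single-nucleotide variants, half-site ablations and random human genomic background sequences, printed on custom Agilent 4×180K protein-binding microarrays. Arrays were incubated 1 h with ligand-free nuclear receptor dimers in PBS pH 7.4, 2% milk, 0.02% Triton X-100, 1 mM DTT, 0.2 mg/mL BSA and 0.4 mg/ml salmon testes DNA. Antibodies against each partner (one per run) detected binding, and scanned fluorescence was regression-normalized. Binding z-scores use the random background probes as reference.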

Row | Sequence | PBM binding z-score
1 | TCATTTAGGTAAAAGGTGAAAGTCGGTGTGGTAA | 0.93
2 | CCTAGTTAGTCAGGAGGTCACACACCGGATATGA | 1.96
3 | TATACAGGGTCAAAGGCCAGAGGACGAATGTCGA | 0.565
4 | GTACCAAGGTGAATAGGTGGTTGATGAGTAGGCG | 0.469
5 | CGAACGAGGGCAGGAGTTGATAGCAAATGCCGAT | -0.229
6 | CCTTACGGGTCACGAGGCTATAGCACGACGAGCG | -0.243
7 | TCTATTAGTTGAAGGACAACCGACGAGTCCGTTT | 1.09
8 | CGTCCAAGGCCATAGGAGGTCAGTGAAGACAGAT | 1.16
9 | CCTACTGGGCCATTCAGAGGTCATTCATCATATG | 2.5
10 | AGAATGAGGTTATACGTGGATCAGGGAAGAAAGT | 0.993
11 | TCATATATGTAATACAGGTGAAAGTCGGCATCTA | 0.494
12 | ATCGAAAGGTCGGGGTGAGTATAGAGAAAGGGAA | 1.39
13 | ATCTCTAGGTAAAGTTCAGGGAAAGATCGATAGA | 1.99
14 | ATATGTAGGTTACATCCGGGTCACTCAGGCTATG | 1.26
15 | GCTAGAAGGCCATTTGGGTCACTCAATGACGGGC | 1.2
16 | GGAACGAGGGCTAGTTGATAGCAGAGTTTGATGG | -0.283
17 | TGAACGAGGTTAAAGATCAGGGAACGTGGCGTCG | -0.0143
18 | TCATATAGGTAAAGATGAAAGTCGAACGATATGA | -0.0684
19 | AGAACGAGGGCAATGAGTTGATACCACGGGTGGC | 5.24
20 | CAGCCTGGGTCAGGGCCAGTATAGGAGGAACGTT | -0.685

Row | Sequence | PBM binding z-score
21 | CCTTACGGGTCACGAGGTTATAACACGACGAGCG | 0.145
22 | TCTGCGAGGTCAACGATGGTCAGCTAATCTGCTA | 1.03
23 | GCTAGCAGCCCATTTGGGTCACTCAATGACGGGC | -0.918
24 | CCTGCTGGGTCAATGGTCAGCTAAAGCAGCTCGC | -0.552
25 | TAGCCTAAGTCATTCAGGGGCCAGTATAGAAAGC | -0.297
26 | CCTTACGGGTCACTAACAGGTTATAGCATTTGGA | 0.184
27 | TTCCCAAGGTGAAAGGTCGTTGATGCACGCCTTG | 0.342
28 | AGAACGAGGGCACGCTGAGTTGATATCAGAGTAG | 0.106
29 | CTACCAAGGTGAACAAGGTCGTGGATTACTATTC | 0.298
30 | CGAACTAGGGCAAGGACAGTGAATCTCCGCACGC | -0.43
31 | CGAATTAGGTCAGAACAGGACAGTGAAGGATGAT | 0.149
32 | GCTCCTAGGTCAGGTTGGTCAGCTAACGGGTACG | 0.2
33 | TTACCTAGGTGAAAGGTCGTTGATGCACGCCTTG | 0.261
34 | TCTATTAGTTGATTAGGGCAACCAAAACAGCGGA | 0.323
35 | TCGAGTTGGTCAAAGGTCACACACTCGAAATGCG | 1.41
36 | CAAACTAGGTCACGAAAGGACAAAGTCGAATGAC | 0.691
37 | TAGCCTAGGTCAGATCGAGCCAGTATACGCTATA | -0.429
38 | AATACAGGGTCACTAGGCCAGACTAGGTACGAAT | 0.374
39 | CGTCCGAGGTCAGAGAGGTCAGTGAATGCCGAGT | 12.4
40 | CAAACTAAGTCACAGAGGTCAAAGTCCGTGCGTA | 3.71

tested on: RARa:RXR (NR concentration 270 nM, RXRa partner concentration 90 nM); experiment: as above
Summary of the method: as §1

Row | Sequence | PBM binding z-score
41 | TCATTTAGGTAAAAGGTGAAAGTCGGTGTGGTAA | 2.74
42 | CCTAGTTAGTCAGGAGGTCACACACCGGATATGA | 4.59
43 | TATACAGGGTCAAAGGCCAGAGGACGAATGTCGA | 5.97
44 | GTACCAAGGTGAATAGGTGGTTGATGAGTAGGCG | -0.021
45 | CGAACGAGGGCAGGAGTTGATAGCAAATGCCGAT | -0.159
46 | CCTTACGGGTCACGAGGCTATAGCACGACGAGCG | 4.45
47 | TCTATTAGTTGAAGGACAACCGACGAGTCCGTTT | 0.65
48 | CGTCCAAGGCCATAGGAGGTCAGTGAAGACAGAT | 2
49 | CCTACTGGGCCATTCAGAGGTCATTCATCATATG | 4.07
50 | AGAATGAGGTTATACGTGGATCAGGGAAGAAAGT | 1.89
51 | TCATATATGTAATACAGGTGAAAGTCGGCATCTA | 1.41
52 | ATCGAAAGGTCGGGGTGAGTATAGAGAAAGGGAA | 3.03
53 | ATCTCTAGGTAAAGTTCAGGGAAAGATCGATAGA | 1.93
54 | ATATGTAGGTTACATCCGGGTCACTCAGGCTATG | 3.74
55 | GCTAGAAGGCCATTTGGGTCACTCAATGACGGGC | 1.08
56 | GGAACGAGGGCTAGTTGATAGCAGAGTTTGATGG | -0.627
57 | TGAACGAGGTTAAAGATCAGGGAACGTGGCGTCG | 2.94
58 | TCATATAGGTAAAGATGAAAGTCGAACGATATGA | 0.268
59 | AGAACGAGGGCAATGAGTTGATACCACGGGTGGC | 0.38
60 | CAGCCTGGGTCAGGGCCAGTATAGGAGGAACGTT | 0.59

Row | Sequence | PBM binding z-score
61 | CCTTACGGGTCACGAGGTTATAACACGACGAGCG | 5.6
62 | TCTGCGAGGTCAACGATGGTCAGCTAATCTGCTA | 5.37
63 | GCTAGCAGCCCATTTGGGTCACTCAATGACGGGC | 0.359
64 | CCTGCTGGGTCAATGGTCAGCTAAAGCAGCTCGC | 1.78
65 | TAGCCTAAGTCATTCAGGGGCCAGTATAGAAAGC | 0.276
66 | CCTTACGGGTCACTAACAGGTTATAGCATTTGGA | 4.08
67 | TTCCCAAGGTGAAAGGTCGTTGATGCACGCCTTG | 5.56
68 | AGAACGAGGGCACGCTGAGTTGATATCAGAGTAG | 0.865
69 | CTACCAAGGTGAACAAGGTCGTGGATTACTATTC | 2.92
70 | CGAACTAGGGCAAGGACAGTGAATCTCCGCACGC | -0.371
71 | CGAATTAGGTCAGAACAGGACAGTGAAGGATGAT | 1.31
72 | GCTCCTAGGTCAGGTTGGTCAGCTAACGGGTACG | 1.26
73 | TTACCTAGGTGAAAGGTCGTTGATGCACGCCTTG | 4.82
74 | TCTATTAGTTGATTAGGGCAACCAAAACAGCGGA | 0.556
75 | TCGAGTTGGTCAAAGGTCACACACTCGAAATGCG | 7.61
76 | CAAACTAGGTCACGAAAGGACAAAGTCGAATGAC | 3.22
77 | TAGCCTAGGTCAGATCGAGCCAGTATACGCTATA | 0.664
78 | AATACAGGGTCACTAGGCCAGACTAGGTACGAAT | 3.87
79 | CGTCCGAGGTCAGAGAGGTCAGTGAATGCCGAGT | 5.71
80 | CAAACTAAGTCACAGAGGTCAAAGTCCGTGCGTA | 6.39
